TRPV1 potentiator – enhances activation of the human vanilloid receptor TRPV1. TRPV1-expressing cells, Fluo-8 calcium influx, capsaicin EC20 potentiation. potentiation, % at 8.33 µM. 0.02% of 320,000 active. AID 540277; in the data active = potentiation above about 80%; inconclusive = between about 30% and that limit; also: 0% is about no effect
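Fluo-8 calcium influx in TRPV1-expressing cells, kinetic read (ex 480/em 520 nm). Compound added and read 3 min for agonist activity, followed by capsaicin at EC20 final and 2 min further read for enhancement.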
KCNH2 3.1 block – blocks the human KCNH2 3.1 channel isoform. AID 720553. activity change, % (tested at about 1.8 µM). U2OS KCNH2 3.1, thallium flux FluxOr; stronger effect = lower value. 0.95% of 340,000 active;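 active = maximum activity change below -70%; inconclusive = maximum activity change from -70% to -50%; inactive = maximum activity change above -50%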;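 also: thallium influx rate constant from kinetic fluorescence after stimulation buffer; % is scaled to controls: 0 for no effect and ±100 for the full control effect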
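Measured as rate of thallium-driven FluxOr signal in transduced U2OS cells carrying the 3.1 channel, read kinetically for 2 min upon stimulation; values are rate constants scaled to DMSO control wells.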
KCNH2 WT inh – inhibitors of human wildtype KCNH2 potassium channel | Q12809 | U2OS, BacMam KCNH2, thallium flux FluxOr; stronger effect = lower value | activity change, % at 1.84 µM | 0.37% of 340,000 active | AID 720551;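 active = maximum activity change below -70%; inconclusive = maximum activity change between -70% and -50%; inactive = maximum activity change above -50%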; also: % is scaled to controls: 0 for no effect and ±100 for the full control effect
Target sequence (Q12809 whole entry, looked up): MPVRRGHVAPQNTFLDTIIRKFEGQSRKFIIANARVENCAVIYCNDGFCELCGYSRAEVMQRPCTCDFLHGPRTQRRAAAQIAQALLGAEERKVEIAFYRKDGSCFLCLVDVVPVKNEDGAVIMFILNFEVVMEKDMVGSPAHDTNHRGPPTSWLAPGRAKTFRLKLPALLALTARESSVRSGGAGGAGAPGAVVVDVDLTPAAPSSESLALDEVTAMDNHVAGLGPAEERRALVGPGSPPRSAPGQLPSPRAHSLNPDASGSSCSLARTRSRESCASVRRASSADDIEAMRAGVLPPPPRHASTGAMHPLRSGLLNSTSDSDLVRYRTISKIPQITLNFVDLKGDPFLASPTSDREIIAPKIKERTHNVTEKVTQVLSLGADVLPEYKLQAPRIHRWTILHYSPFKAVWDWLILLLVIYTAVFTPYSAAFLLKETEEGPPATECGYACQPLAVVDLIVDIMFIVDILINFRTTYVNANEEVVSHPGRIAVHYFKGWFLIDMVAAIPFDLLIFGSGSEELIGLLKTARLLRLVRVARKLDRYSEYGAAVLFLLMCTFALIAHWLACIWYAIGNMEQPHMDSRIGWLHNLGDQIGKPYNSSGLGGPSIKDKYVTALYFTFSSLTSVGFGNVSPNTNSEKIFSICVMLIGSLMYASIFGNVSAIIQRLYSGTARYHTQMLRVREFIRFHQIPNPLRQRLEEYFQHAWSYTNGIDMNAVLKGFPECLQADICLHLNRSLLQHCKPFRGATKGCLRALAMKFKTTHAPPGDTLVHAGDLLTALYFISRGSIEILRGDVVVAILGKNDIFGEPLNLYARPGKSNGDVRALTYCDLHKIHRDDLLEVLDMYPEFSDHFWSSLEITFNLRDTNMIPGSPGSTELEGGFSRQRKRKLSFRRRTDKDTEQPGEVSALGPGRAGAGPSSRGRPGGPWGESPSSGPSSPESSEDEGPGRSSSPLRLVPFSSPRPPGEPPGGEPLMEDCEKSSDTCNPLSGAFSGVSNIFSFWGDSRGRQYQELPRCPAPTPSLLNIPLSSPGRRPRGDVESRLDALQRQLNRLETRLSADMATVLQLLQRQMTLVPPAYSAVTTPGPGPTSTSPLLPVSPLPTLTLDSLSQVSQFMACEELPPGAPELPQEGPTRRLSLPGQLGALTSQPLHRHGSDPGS
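U2OS cells transduced with wild-type KCNH2 virus are loaded with FluxOr dye for 45 min, and thallium flux is measured in kinetic reads before and after stimulation buffer. Rate constants are normalized to DMSO controls.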
TRPV1 ag – activates the human vanilloid receptor TRPV1 | Q8NER1 | TRPV1-expressing cells, Fluo-8 calcium influx, agonist mode | activation, % at 8.33 µM | 0.19% of 320,000 active; in the data active = activation above about 80%; inconclusive = between about 30% and that limit; also: 0% is about no effect
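TRPV1-expressing cells were cultured overnight at 35.5C and loaded with Fluo-8 calcium dye for 40 to 90 min at room temperature. After a 10 s baseline, compound was added and calcium influx was read kinetically for 3 min (ex 480/em 520 nm).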
Numbers without * were called inactive; u = inconclusive; x = not tested or not shown. This is a sample that favours compounds with a hit; in the whole collection about 1.2% have one here.

SMILES | TRPV1 potentiator | KCNH2 3.1 block | KCNH2 WT inh | TRPV1 ag
CCOC(=O)C1CCCN(c2c(C(=O)c3ccc(C)cc3)cnc3ccc(OCC)cc23)C1 (stereo not drawn) | -18 | x | x | u
CCc1ccc(CN2CCCC(CNS(=O)(=O)c3ccc(OC)cc3)C2)cc1 (stereo not drawn) | 14 | -71* | -26 | 5
COc1ccc(/C=N/NC(=O)c2ccncc2)cc1CN1CCOCC1 | -24 | 2 | 19 | 0
CCc1nc(Nc2cccc(OC)c2)c2oc3ccccc3c2n1 | 0 | 12 | -10 | 81*
CCC(C)(C(=O)NC1CCCC1)N(C)C(=O)c1ccccn1 (stereo not drawn) | 89* | 11 | -2 | 5
O=C(COC(=O)CNC(=O)c1ccccc1)NC12CC3CC(CC(C3)C1)C2 | x | -5 | -81* | x
COc1ccc(CNC(=O)COC(=O)c2cc(-c3cccs3)nc3ccccc23)cc1OC | -19 | -3 | -5 | 88*
CC(C)(C)Cc1c(-c2ccccc2)nc2ccc(Cl)cn12 | x | -13 | 20 | x
Cc1nn(C)c(C)c1CNC(=O)c1cc2n(n1)C(C(F)(F)F)CC(c1cccs1)N2 (stereo not drawn) | -2 | -2 | 2 | 2
COc1ccccc1CNC(=O)COC(=O)c1cnc(C)cn1 | x | 5 | 5 | x
Cc1noc(C)c1C(=O)OCC(=O)NCc1ccccc1 | 7 | 13 | 0 | 0
COc1ccc(-n2ccnc2SCC(=O)c2c(N)n(C3CC3)c(=O)[nH]c2=O)cc1 | x | 14 | -7 | x
OC1(c2ccc(Br)cc2)CCN(Cc2cccc(Br)c2)CC1 | -9 | -76* | 26 | 2
COc1ccc(Cc2nnc(NCCO)[nH]c2=O)cc1OC | -3 | 9 | -118* | 0
Cc1nc(N2CCN(c3ccccn3)CC2)c2c(C)c(C(=O)Nc3ccc(F)cc3Cl)sc2n1 | 19 | -88* | -33 | 3
CCCCn1c(N)c(N(CCOC)C(=O)COC(=O)c2ccccc2NCCO)c(=O)[nH]c1=O | x | 17 | -4 | x
Cc1ccnc(NC(=O)CNC(=O)c2ccccc2Br)c1 | 5 | -1 | -71* | 0
COCCOC(=O)c1cc(C(=O)c2cc(F)ccc2O)coc1=N | 6 | 8 | -7 | -2
COc1ccc(CN2CCC(CO)(Cc3cccc(C(F)(F)F)c3)CC2)cc1Cn1cccn1 | -6 | -84* | -26 | 11
CCCCCCN1C2=NCCCN2c2ccccc21 | x | -80* | 4 | x
O=C(CCCSc1nc2ccccc2[nH]1)N1CCN(c2ccc([N+](=O)[O-])cc2)CC1 | 16 | -116* | -105* | -4
c1ccc2c(c1)CNc1ccccc1-2 | x | 8 | -13 | x
Cc1ccc(S(=O)(=O)NCc2ccc(C(=O)NCCCN3CCC(Cc4ccccc4)CC3)cc2)cc1 | -6 | -81* | 6 | 9
c1ccc(CCCNCCCn2cnc3c(OCc4ccccc4)ncnc32)cc1 | x | -41 | 22 | x
Cn1c(N)c(C(=O)COC(=O)c2ccccc2C(F)(F)F)c(=O)n(C)c1=O | x | -93* | -3 | x
SMILES | TRPV1 potentiator | KCNH2 3.1 block | KCNH2 WT inh | TRPV1 ag
Clc1nc2ccccc2cc1-c1nnn(-c2ccccc2Br)n1 | x | -13 | -73* | x
O=[N+]([O-])c1cc([N+](=O)[O-])c2n[nH]c(-c3ccccc3)c2c1 | -6 | 10 | 2 | 0
CCCCOc1ccc(C(=O)N/C(=C\c2cccc([N+](=O)[O-])c2)C(=O)OCc2ccco2)cc1 | -2 | -75* | -28 | 1
CC(C)(C)c1ccc(OCCCCCCN2CCNCC2)cc1 | x | -30 | 11 | x
O=C(Cc1ccccc1[N+](=O)[O-])c1ccc2c(c1)OCO2 | x | -13 | 10 | x
Cc1cccc(C)c1NC(=O)CNC(=O)C(C)N(C)CC(=O)Nc1ccc(F)cc1 (stereo not drawn) | 4 | -9 | -6 | -3
Cc1cc(NC(=O)CCCSc2nc(-c3ccco3)cc(C(F)(F)F)n2)no1 | 8 | 13 | 4 | -3
Cc1cn2c(-c3cccnc3)nnc2s1 | 8 | -76* | 5 | -3
CC1CCCCN1S(=O)(=O)c1ccc(N(C(=O)c2cnccn2)C(C(=O)NC2CCCCC2)c2cccs2)cc1 (stereo not drawn) | -14 | 7 | -71* | 19
C[C@H](CO)N1C[C@H](C)[C@@H](CN(C)S(=O)(=O)c2ccccc2)OCCCC[C@H](C)Oc2ccc(NC(=O)CCC(F)(F)F)cc2C1=O | x | 4 | 10 | x
CCN(C[C@H]1N[C@@](CC)(C(=O)OC)[C@H]2C(=O)N(Cc3ccccc3)C(=O)[C@@H]12)S(=O)(=O)c1ccc(OC(F)(F)F)cc1 | x | -13 | -277* | x
COc1ccc(CN2CCN(Cc3cccn3-c3ncccn3)CC2CCO)c(C)c1C (stereo not drawn) | 9 | -74* | -36 | -1
Cc1nc2c(N)nn(C)c2nc1C | x | -7 | -6 | x
CCCN1CCC(=O)N([C@H](CSc2ccc(Br)cc2)Cc2ccccc2)CC1 | -45 | -101* | -89* | u
CCOC(=O)[C@H]1[C@H]2COc3ccc(OC)cc3[C@@H]2N2C(=O)c3cc(C)ccc3NC(=O)[C@@]12C | 12 | -18 | -17 | 99*
O=C(Cn1cnc2c(nnn2Cc2ccc(F)cc2)c1=O)Nc1ccc2c(c1)OCCO2 | 2 | 6 | 35 | -5
Cc1ccccc1CS(=O)(=O)Cc1ccc(C(=O)NCCc2ccccc2)o1 | -13 | -71* | 6 | 24
Cn1c(CCN2CCCCC2)nc2cc([N+](=O)[O-])ccc21 | 4 | -38 | 38 | -8
O=C1CSC(c2cccs2)N1c1ccccc1 (stereo not drawn) | 15 | 10 | -4 | 1
Cc1[nH]c2ccc(C(=O)O)cc2c1C | 4 | 0 | -2 | 3
Cc1ccc(OCCSc2nc3ccccc3n2CC(=O)O)cc1C | 95* | 9 | -4 | -2
C[C@@H]1CN([C@H](C)CO)C(=O)CCCn2cc(nn2)CO[C@H]1CN(C)C(=O)C1CC1 | x | -15 | 16 | x
CC(C)Cn1c(N2CCN(CC(=O)Nc3ccc(Cl)cc3)CC2)nc2ccccc21 | 8 | -74* | -16 | 0
Ic1ccc(N2CCN(Cc3c[nH]c4ncccc34)CC2)cc1 | -9 | -79* | -19 | 3
O=C(NCc1ccc(F)cc1)Nc1cccc(Cl)c1 | -12 | 0 | -9 | 26
Cc1c(C(=O)NCCSCc2ccco2)cccc1[N+](=O)[O-] | -11 | 8 | -4 | 19
Cc1ccc(CN2CC(C(=O)N(CC(C)C)c3c(N)n(Cc4ccccc4)c(=O)[nH]c3=O)CC2=O)cc1 (stereo not drawn) | x | 5 | -3 | x

High-throughput results: PubChem BioAssay, National Center for Advancing Translational Sciences (NCATS)
